Most compounds without a hit are left out; they make up all but 3.1% or so of the library.
BoNT F protease: inhibitors of Botulinum neurotoxin F light chain protease; Multiplex microsphere protease cleavage assay, flow cytometry; inhibition, % at 10 µM; 360,000 compounds, 0.22% hits; AID 588497; in the data active = inhibition above about 35%, passing the limit was not always enough; inconclusive = no clear call, values can overlap the other calls; note: plate controls were buffer without enzyme for full effect and enzyme alone for no effect
Anthrax LF prot: inhibitors of Bacillus anthracis lethal factor protease; inhibition, % at 10 µM; AID 588501; 360,000 compounds, 0.12% hits; multiplex microsphere protease cleavage assay, LF; note: plate controls were buffer without enzyme for full effect and enzyme alone for no effect
Target sequence (P15917 whole entry, looked up): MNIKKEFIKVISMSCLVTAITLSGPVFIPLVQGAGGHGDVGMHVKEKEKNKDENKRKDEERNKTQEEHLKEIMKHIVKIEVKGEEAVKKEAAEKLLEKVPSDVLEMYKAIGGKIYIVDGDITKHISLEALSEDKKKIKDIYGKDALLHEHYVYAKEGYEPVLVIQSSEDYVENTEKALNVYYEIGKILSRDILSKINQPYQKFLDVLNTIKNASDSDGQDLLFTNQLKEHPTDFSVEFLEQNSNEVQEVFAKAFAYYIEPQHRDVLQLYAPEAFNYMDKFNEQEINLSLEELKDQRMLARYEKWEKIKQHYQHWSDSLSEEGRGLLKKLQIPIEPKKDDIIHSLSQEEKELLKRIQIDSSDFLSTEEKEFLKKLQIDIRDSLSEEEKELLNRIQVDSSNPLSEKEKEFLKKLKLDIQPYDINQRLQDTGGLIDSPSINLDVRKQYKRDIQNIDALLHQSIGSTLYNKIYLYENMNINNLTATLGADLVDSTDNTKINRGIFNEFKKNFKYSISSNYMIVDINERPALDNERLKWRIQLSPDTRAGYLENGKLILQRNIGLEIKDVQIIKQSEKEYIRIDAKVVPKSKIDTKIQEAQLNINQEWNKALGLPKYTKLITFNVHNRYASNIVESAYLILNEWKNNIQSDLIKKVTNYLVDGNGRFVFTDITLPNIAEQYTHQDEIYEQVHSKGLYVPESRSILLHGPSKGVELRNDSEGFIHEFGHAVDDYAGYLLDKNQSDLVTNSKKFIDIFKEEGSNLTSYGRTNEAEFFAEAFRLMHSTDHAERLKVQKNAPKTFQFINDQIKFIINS
Autofluor counter: compound fluorescence in toxin protease inhibitor counterscreen. fluorescence intensity (test concentration not listed). 360,000 compounds, 3.1% hits. compound autofluorescence counterscreen, microsphere flow cytometry; stronger effect = higher value; in the data active = fluorescence intensity above about 16000; inconclusive = no clear call, values can overlap the other calls
BoNT A protease: BoNT A light chain protease inhibition; AID 588499; 360,000 compounds, 0.17% hits; multiplex microsphere protease substrate cleavage, flow cytometry; inhibition, % at 10 µM; note: plate controls were buffer without enzyme for full effect and enzyme alone for no effect
SSB-PriA inh: inhibitors of Klebsiella pneumoniae PriA binding to SSB C-terminal tail. inhibition, % at 33 µM. AID 1272365. 430,000 compounds, 0.6% hits. AlphaScreen SSBct-PriA binding, biotinylated peptide; in the data active = inhibition mostly above about 37%, no sharp cut-off; inactive = mostly below about 20%;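 note: plate controls were negative control peptide for no effect and reference peptide for full effect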
The depositor's hits bear a star; i = inactive; ? = inconclusive; . = no result given; ! = a repeat was not active. Cut-off read from the data, not from the text of the source, unless noted: active = inhibition above about 30%; inconclusive = no clear call, values can overlap the other calls; inactive = below that.

SMILES | BoNT F protease | Anthrax LF prot | Autofluor counter | BoNT A protease | SSB-PriA inh
COC(=O)CNC(=O)c1c(-c2c(Cl)cccc2Cl)noc1C | -0.7 | -0.4 | 23118* | 1.5 | -10.1
O=C(CNC(=O)c1ccccc1F)OCCCOC(=O)CNC(=O)c1ccccc1F | -164.0 | -23.1 | 30957* | -107.8 | -7.7
CC1(C)CC(=O)C(c2c[nH]c3ccccc23)C(=O)C1 | -0.9 | 3.5 | 4444 | -0.1 | 9.2
CCC(C)NC(=O)c1ccccc1C(=O)NC(C)CC (stereo not drawn) | -6.4 | -2.6 | 24599* | -3.5 | -27.1
C=CCNC(=S)Nc1ccc(O)cc1 | . | . | . | . | -7.0
COC1CCN(c2ccc(C(=O)N3CCC(C#N)(c4ccccc4)CC3)cc2)C1 (stereo not drawn) | . | . | . | . | -3.0
Cc1nnc(NC(=O)C2CCCN2S(=O)(=O)c2ccc(Cl)cc2)s1 (stereo not drawn) | -3.4 | -7.2 | 4411 | -1.0 | -7.8
O=C(Cc1cccc2ccccc12)N/N=C/c1ccc(Sc2cccc3cccnc23)o1 | . | . | . | . | i
O=C(CSc1nc(NC(=O)c2ccco2)c(NC(=O)c2ccc(F)cc2)c(=O)[nH]1)NC1CCCC1 | . | . | . | . | 0.0
Cc1cc(C)n(-c2nc(N(c3ccccc3)c3ccccc3)nc(-n3nc(C)cc3C)n2)n1 | -5.2 | -1.6 | 17611* | -6.9 | -14.6
COc1cc(C(=O)NCCC(=O)NCCCN2CCCCC2C)cc(OC)c1OC (stereo not drawn) | -4.3 | -4.4 | 24313* | -2.0 | -9.9
COc1cccc(C(=O)Nc2nc(C)c(C(C)=O)s2)c1OC | . | . | . | . | -9.0
N#CC1=C(N)SC(N)=C(C#N)C1C1C=CCCC1 (stereo not drawn) | 3.4 | -2.2 | 19353* | 1.5 | -0.8
CCOc1cccc(C=NNC(=O)CC2C(=O)NN=C2C)c1O (stereo not drawn) | . | . | . | . | -11.3
NC(=O)CSc1cccc2cccnc12 | . | . | . | . | 64.5*
COc1ccc(NC(=O)c2ccccc2NS(=O)(=O)c2ccc(C)cc2)c([N+](=O)[O-])c1 | -15.3 | -2.4 | 2466 | -0.9 | 52.7*
O=C(NC1CCCCC1)N1CCC(c2nc3ccc(Cl)cc3[nH]2)CC1 | -1.3 | -4.6 | 16224* | -0.7 | -1.8
Cc1ccc(N2C3=C(C(=O)CC(C)(C)C3)C(c3cn(C)nc3C)C3=C2CC(C)(C)CC3=O)cc1 | -14.5 | 12.4 | 20845* | 29.1 | 2.1
CC(=O)c1ccc(OCC(O)CN2CCCC(C)C2)cc1 (stereo not drawn) | 1.7 | -4.8 | 5483 | -0.5 | -13.4
COc1cc(C)c(CN2CCN(c3ccccc3)CC2)cc1C | -9.4 | -2.3 | 17583* | -3.5 | -5.5
Cc1cnc(NC(=O)c2ccc(Cn3ccnc3)cc2)s1 | . | . | . | . | 1.0
CN(C)CCN(C(=O)c1ccc(C(=O)c2ccccc2)cc1)c1nc2cc3c(cc2s1)OCCO3 | 9.0 | -0.2 | 5191 | 0.4 | 48.5*
COc1ccc2[nH]c3c(N4CC(C)OC(C)C4)ncnc3c2c1 (stereo not drawn) | . | . | . | . | -15.5
COC(=O)c1ccc(COc2nc(C)cc(C)c2C#N)o1 | 3.9 | -2.5 | 9660 | 0.2 | -10.8
O=C(O)CSc1cccc2cccnc12 | -9.2 | -6.5 | 7236 | -1.7 | 65.0*!
SMILES | BoNT F protease | Anthrax LF prot | Autofluor counter | BoNT A protease | SSB-PriA inh
Cn1nnc2sc3c(c2c1=O)CCCC3 | -5.2 | -1.2 | 23005* | -2.2 | 0.9
Cc1ccc(S(=O)(=O)/N=C(\Sc2ccccc2)c2ccccc2)cc1 | -5.5 | 0.0 | 24784* | -1.9 | .
C=CCN1C(=O)C2(c3ccccc31)C1CCCC=C1C(C#N)=C(N)C2(C#N)C#N (stereo not drawn) | 3.4 | 0.4 | 9585 | 0.0 | 7.8
Cc1onc(-c2ccccc2)c1-c1n[nH]c(=S)n1-c1ccccc1Cl | -2.1 | -2.0 | 22416* | -1.1 | -3.4
O=C(NCC1CCN(C(=O)c2ccoc2)CC1)Nc1ccc(Cl)c(Cl)c1 | . | . | . | . | -6.0
CS(=O)(=O)N(Cc1ccccc1)c1ccc(C(=O)NCc2ccccc2)cc1 | 3.7 | -11.1 | 22531* | 2.4 | -14.7
COc1ccc(CCN=c2c([N+](=O)[O-])nn(-c3cccc(C)c3)n2O)cc1OC | 40.5* | -3.9 | 4431 | 4.4 | 32.2
COCCN1CCCc2ccc(NS(=O)(=O)c3ccc(OCC(C)C)cc3)cc21 | . | . | . | . | 39.0*
CCCNC(=O)C(=O)NCCN1CCN(c2ccccc2)CC1 | . | . | . | . | -4.0
CC(C)OP(=O)(c1ccc(N(C)C)cc1)C(O)c1ccc(Br)cc1 (stereo not drawn) | -18.5 | -8.9 | 4521 | -1.1 | 1.6
CCOC(=O)Cn1c(-c2cccnc2Cl)nc2cc(C)c(C)cc21 | 0.8 | 0.9 | 22326* | 0.1 | -1.9
Cc1c(C(=N)C(C#N)C#N)c(=N)oc2c1ccc1ccccc12 | 2.6 | -5.4 | 3219 | 1.8 | 70.0*
CC(Oc1ccccc1)c1ccnc2nc(/N=C/N(C)C)nn12 (stereo not drawn) | 6.1 | -1.7 | 21790* | ? | .
CCN(CC)S(=O)(=O)c1cccc(NC(=O)C2SC(=Nc3ccc(C)cc3C)C(C(=O)NCC3CCCO3)=C2N)c1 (stereo not drawn) | -5.4 | -0.8 | 23589* | -0.4 | 5.7
O=C(NCc1nn(C2CCCC2)c2c1CCCC2)c1ccccc1C(F)(F)F | . | . | . | . | 0.0
Cc1cc(C)nc(N2CCCC(C(=O)NCc3cccc(C(F)(F)F)c3)C2)n1 (stereo not drawn) | -15.4 | 0.1 | 8636 | -1.2 | 2.6
Cc1cnc(C(=O)OCC(=O)NC23CC4CC(CC(C4)C2)C3)cn1 | 0.1 | 0.8 | 20090* | 1.1 | -7.3
COc1ccc2cc(C(=O)N/N=C/c3sc4ccccc4c3O)ccc2c1 | -9.5 | 8.8 | 2973 | 34.1* | .
Cc1cc(C)c(S(=O)(=O)Nc2ccc3c(c2)NC(=O)C(C)(C)CO3)c(C)c1 | . | . | . | . | 0.0
COC(=O)C(CCSC)NC(=O)c1cn(-c2ccc(OC)cc2)c(=O)c2ccccc12 (stereo not drawn) | 35.5* | -7.6 | 4029 | -1.4 | 2.1
CC1CCCN(CC(O)CN)C1 (stereo not drawn) | -41.2 | -18.2 | 17684* | -14.0 | -7.7
CC(=O)NCCn1c(SCc2cc(F)ccc2F)nc2ccccc2c1=O | -1.1 | -6.2 | 21737* | ? | 2.1
CCOc1ccc(NC(=O)c2snnc2C)c([N+](=O)[O-])c1 | . | . | . | . | 52.0*
O=C(CCc1ccccc1O)NN=Cc1ccc(Sc2cccc3cccnc23)o1 | . | . | . | . | 93.5*
Cc1ccc2nc(C3CCN(CC(=O)N4CCCCCC4)CC3)[nH]c2c1 | -0.3 | 4.1 | 23345* | 0.4 | -18.4
SMILES | BoNT F protease | Anthrax LF prot | Autofluor counter | BoNT A protease | SSB-PriA inh
CN=c1scc(-c2ccc(OC)cc2)n1N=C(C)c1cccnc1 | . | . | . | . | 43.5*
CCOc1ccccc1NC(=O)Nc1cccc(C(C)=O)c1 | 0.3 | -1.4 | 23270* | -0.3 | -11.7
Cc1sc(NC(=O)c2ccco2)c(CN2CCN(c3ccccc3)CC2)c1C | -3.3 | -4.9 | 20298* | -0.4 | -16.2
COc1ccc(C=NN(C)c2cc(=O)n(C)c(=O)[nH]2)cc1OC | . | . | . | . | 13.9
O=C(c1ccccc1F)N(Cc1cccs1)C1CCS(=O)(=O)C1 (stereo not drawn) | 3.5 | -0.2 | 6039 | -0.2 | -3.3
COCCCNC(=O)CC(=O)NN=Cc1ccc(SC)cc1 | . | . | . | . | -5.1
Cc1ccc(-n2ccnc2N2CCN(C(=O)COc3ccccc3)CC2)cc1 | . | . | . | . | 68.0
Cc1cc(C)nc(OC2CCC(NC(=O)Cc3ccsc3)CC2)n1 (stereo not drawn) | . | . | . | . | 12.0
S=C(Nc1ccccn1)c1ccccn1 | -1.4 | 0.2 | 4612 | 0.8 | 80.6*
Cc1cc(C(=O)NCc2cc(C)n(C)n2)sc1-c1ccccc1 | 3.2 | -8.7 | 18215* | 3.0 | -16.8
O=C(N/N=C/c1ccc(Cl)s1)C1COc2ccccc2O1 (stereo not drawn) | . | . | . | . | i
O=C(c1ccccc1Br)N1CCN(c2ncnc3c2nnn3-c2cccc(F)c2)CC1 | . | . | . | . | 19.0

Bioassay records as filed in PubChem.
